Laboratory results taken from PubChem BioAssay (NCI).
This is part of a sample that, as a whole, favours compounds with a hit. Of some 79,000 tested, about 15% had one in any assay. Rule as the data show it: active = growth inhibition above about 70%; inactive = the rest.

Key:
[1] = NCI Yeast Anticancer Drug Screen. Data for the rad50 strain (AID 155);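 also: 0% = growth of vehicle-only cultures of the same strain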; conditions: S. cerevisiae rad50 strain growth inhibition; at 50.0 µM; stronger effect = higher value
How it was run: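 Inhibition values express reduced yeast growth in compound-treated cultures relative to vehicle-treated controls.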

[2] = NCI Yeast Anticancer Drug Screen. Data for the mec2-1 strain (AID 157); conditions: S. cerevisiae mec2-1 strain, at 50.0 µM, stronger effect = higher value
How it was run: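 Vehicle-treated cultures served as reference for growth inhibition of compound-exposed mec2-1 yeast.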

[3] = NCI Yeast Anticancer Drug Screen. Data for the sgs1 mgt1 strain (AID 161);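 also: 0% = growth of cultures given vehicle only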; conditions: S. cerevisiae sgs1 mgt1 strain, at 50.0 µM, stronger effect = higher value
How it was run: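 Genetically altered yeast, compound exposure, growth inhibition relative to vehicle.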

[4] = NCI Yeast Anticancer Drug Screen. Data for the cln2 rad14 strain (AID 165);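 also: 0% = growth equal to vehicle treated cultures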; conditions: S. cerevisiae cln2 rad14 strain, at 50.0 µM, stronger effect = higher value
How it was run: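 Each compound was tested on cln2 rad14 yeast. Inhibition of growth was calculated against vehicle-exposed controls.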

[5] = NCI Yeast Anticancer Drug Screen. Data for the bub3 strain (AID 167); conditions: S. cerevisiae bub3 mutant strain, at 50.0 µM, stronger effect = higher value
How it was run: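 Steps: expose the mutant yeast strain to compound; grow alongside vehicle-treated cultures; measure growth; express inhibition against the vehicle cultures.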

[6] = NCI Yeast Anticancer Drug Screen. Data for the mlh1 rad18 strain (AID 175); conditions: S. cerevisiae mlh1 rad18 strain growth inhibition; at 50.0 µM; stronger effect = higher value
How it was run: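 Vehicle-treated cultures served as the reference for growth inhibition in a yeast strain carrying DNA damage repair alterations exposed to each compound.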

Measured: growth inhibition

O=C(NCC1CC1)c1ccccc1NC(=O)c1cc2ccccc2oc1=O
inactive: [1] -7.9% | [2] -8.25% | [3] 8.4% | [4] 9.85% | [5] 18.7% | [6] 19.8%

COc1ccc(OC)c(C2SCC(=O)N2c2nncs2)c1 (stereo unspecified)
inactive: [1] -19.8% | [2] 6% | [3] 15.2% | [4] -17.6% | [5] -8.7% | [6] 2.2%

O=C(OCN1C(=O)C2C3C=CC(C2C1=O)C1C2C(=O)N(COC(=O)C4CCCN4)C(=O)C2C31)C1CCCN1 (stereo unspecified)
inactive: [1] 5% | [2] -15.6% | [3] -36.6% | [4] 2.95% | [5] -42.8% | [6] -10.1%

O=C(NCC1CC1)NC(=O)c1ccccc1F
inactive: [1] -4.3% | [2] -34.6% | [3] -14.3% | [4] 16.6% | [5] -10.6% | [6] -16.9%

CC1(C)CS(=O)(=O)CC(C)(C)C(=O)C1=O
inactive: [1] -25.6% | [2] -19% | [3] -15% | [4] 5.45% | [5] -6% | [6] -3.4%

CCCOC(=O)OCCC
inactive: [1] -9.8% | [2] -37.3% | [3] -4.9% | [4] 2.9% | [5] -31.8% | [6] -10.9%

C1CCC(NCCNC2CCCCC2)CC1
inactive: [1] 11.8% | [2] -16.9% | [3] 5.5% | [4] 18.6% | [5] -2.8% | [6] 10.3%

O=CNCCN(C=O)CCO
inactive: [1] -28.6% | [2] -29.9% | [3] -31.9% | [4] 1.85% | [5] -12% | [6] -9.55%

Cc1c(NC(=O)Nc2c(Cl)cccc2Cl)c(=O)n(-c2ccccc2)n1C
inactive: [1] -42.8% | [2] -36.3% | [3] -15.5% | [4] -10.2% | [5] -29.9% | [6] -39.9%

CCOC(=O)C(NC(=O)Cc1ccccc1)C(=O)OCC
inactive: [1] 10.8% | [2] 10.3% | [3] -0.75% | [4] 10.8% | [5] 14.9% | [6] -17.9%

NC(=O)/N=C/NC(N)=O
inactive: [1] 21.6% | [2] -14.3% | [3] 21.8% | [4] -5.3% | [5] -24.5% | [6] 2.65%

O=C(O)CCc1cccc2c(=O)cc(-c3ccccc3)oc12
inactive: [1] -10.3% | [2] -1.7% | [3] 0.8% | [4] 30.9% | [5] 8.35% | [6] 3.35%

O=C(Cc1ccccc1)NN1C(=O)/C(=C\c2ccccc2)SC1=Nc1ccccc1
inactive: [1] 12% | [2] -1.35% | [3] 19.3% | [4] 35.5% | [5] 9.15% | [6] 10.8%

O=C1Cc2c([nH]c3ccccc23)-c2cc(Br)ccc2N1
inactive: [1] 13.4% | [2] 6.85% | [3] -2% | [4] 2.9% | [5] 31.6% | [6] 2.9%

O=NN(CCCl)C(=S)NC1CCCCC1
inactive: [1] 3.25% | [2] -0.15% | [3] 6.35% | [4] 7.2% | [5] -3.6% | [6] 47.8%

C=CCSc1nc2ccc(NCn3c(=S)sc4cc([N+](=O)[O-])ccc43)cc2s1
inactive: [1] 12.6% | [2] 14.4% | [3] 30.9% | [4] 14% | [5] 3.4% | [6] 31.9%

CC1=C(C(=O)Nc2ccccc2C)C(c2ccc(N(C)C)cc2)C(C(=O)Nc2ccccc2C)=C(C)N1
inactive: [1] -27% | [2] -20% | [3] -17.4% | [4] -11.2% | [5] -8.95% | [6] -13.8%

O=c1[nH]c2cc([N+](=O)[O-])ccc2nc1/C(=N\Nc1ccccc1)C(O)c1ccc2c(c1)OCO2 (stereo unspecified)
inactive: [1] 26.5% | [2] 5.4% | [3] 21.6% | [4] 29.4% | [5] 10.2% | [6] 41.1%

O=c1[nH]c2cc(Cl)c([N+](=O)[O-])cc2c2ccc(Cl)cc12
inactive: [1] 3.15% | [2] -7.7% | [3] -1.6% | [4] -10.7% | [5] 3.1% | [6] 8.05%

O=C(O)c1cc([N+](=O)[O-])cc(P(=O)(O)O)c1
inactive: [1] 2.55% | [2] -6.45% | [3] -2% | [4] -20.2% | [5] -3.55% | [6] 12.9%

FC(F)(c1nn[nH]n1)C(F)(F)C(F)(F)c1nn[nH]n1
inactive: [1] -6.8% | [2] -2.6% | [3] -10.8% | [4] -36.2% | [5] -1.05% | [6] -2.95%

COC(=O)c1cc(-c2ccccc2)c2c(=O)n(-c3ccccc3)[nH]c2n1
inactive: [1] 13.7% | [2] 7.35% | [3] 20.5% | [4] -10.3% | [5] -4.55% | [6] 4.85%

C1OC1CO[C@H]1CO[C@H]2[C@@H]1OC[C@@H]2OCC1CO1 (stereo partly specified)
inactive: [1] -9.35% | [2] -2.4% | [3] 8.05% | [4] -30.5% | [5] 18.1% | [6] 2.25%

CCCCC/C(C)=C\C(=O)O
inactive: [1] 8.95% | [2] 9.4% | [3] 7.25% | [4] -14.2% | [5] -2.4% | [6] 5.35%

CC(O)COc1ccc(OCc2ccccc2)cc1 (stereo unspecified)
inactive: [1] 26.6% | [2] 34.6% | [3] 49.9% | [4] 10.2% | [5] 46.5% | [6] 33.9%

C(=N\c1oc(-c2ccccc2)c(-c2ccccc2)c1-c1ccccc1)/c1ccccc1
inactive: [1] 14.4% | [2] -5.15% | [3] -4.85% | [4] 14.3% | [5] 4.2% | [6] 6.2%

NC(CSCCC(=O)O)C(=O)O (stereo unspecified)
inactive: [1] -16.9% | [2] -10.3% | [3] -7.45% | [4] -39.6% | [5] -3.05% | [6] -12.4%

CC(C)CCC(C)C1CCC2C3CC/C(=N/Nc4ccc([N+](=O)[O-])cc4[N+](=O)[O-])C(C)(CCC(=O)O)C3CCC12C (stereo unspecified)
inactive: [1] -45.8% | [2] -12.2% | [3] -24.9% | [4] -24.2% | [5] -0.1% | [6] -3.4%

Cc1ccc(S(=O)(=O)N2CCC(N)=N2)cc1
inactive: [1] 4.8% | [2] -6.7% | [3] -3.75% | [4] -18.4% | [5] 0.45% | [6] -4.85%

O=C1C=CC(=Nc2ccc3c(c2)C(=O)c2cc(F)ccc2-3)O1
inactive: [1] -0.35% | [2] -6.7% | [3] 9.2% | [4] -2.15% | [5] 1.35% | [6] 5.3%

O=c1[nH]cnc2c1ncn2C1CCC(CO)O1 (stereo unspecified)
inactive: [1] -11% | [2] 14.6% | [3] 11.3% | [4] -0.1% | [5] 1.85% | [6] -8.85%

Cc1cccc(N=Cc2ccc(Cl)cc2Cl)c1C
inactive: [1] 34.6% | [2] 20.1% | [3] 26.7% | [4] 28.6% | [5] 19% | [6] 31.6%

O=C1Cc2c(-c3ccccc3)cc(-c3ccccc3)nc2-c2ccccc2N1
inactive: [1] -4.2% | [2] 39.2% | [3] 39% | [4] 25.7% | [5] 29.2% | [6] 41.2%

Cc1ccc(S(=O)(=O)C(CC(=O)O)c2ccccc2)cc1 (stereo unspecified)
inactive: [1] 0.35% | [2] 0.15% | [3] 6.15% | [4] 4.15% | [5] 1.7% | [6] 4.2%

COC1OC(COC(=O)Nc2ccccc2)C2OC12 (stereo unspecified)
inactive: [1] 8.45% | [2] 2.8% | [3] 24.6% | [4] -55.4% | [5] -10% | [6] 1.25%

CC[N+](C)(CCO)C(Cc1ccccc1)c1ccccc1 (stereo unspecified)
inactive: [1] 8.5% | [2] -3.5% | [3] -0.1% | [4] -16.1% | [5] 19.5% | [6] -1.7%
